Data taken from PubChem BioAssay (NCI).
Values joined by “and” are separate entries in the source; they are usually repeats but may differ in a detail not shown here. Equal entries are not always repeated. This is part of a sample that, as a whole, favours compounds with a hit. Of some 83,000 tested, about 20% had one in any assay.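 Results are percent growth after 48 hours of single-concentration exposure. 100 means growth as in untreated cells, lower positive values show inhibition; negative values down to -100 show cell death.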 Values without a mark were called inactive. Active and inactive are the calls of the source. How the source made its calls: active means growth percent below 10; inactive means the rest.

Test system: MDA-MB-468 breast
Assay: NCI-60 one-dose screen, 48 h (100 = growth as untreated, 0 = no growth, -100 = all killed)
Conditions: 10 µM unless noted

| SMILES | growth |
| --- | --- |
| CC(C)(C)c1nc(-c2ccc(O)c(O)c2)cs1 | 53.5% |
| Fc1ccc(-c2cc3nc(C(Cl)Cl)nc(-c4ccccc4)n3n2)cc1 | -59.1% (active) |
| CCC(=O)OCc1ccc(OC)cc1 | 87.3% |
| Cc1ccc(NC(=O)c2sc3nc4c(cc3c2N)C(=O)CCC4)cc1C | 50.7% |
| C=NNc1ccccc1 | 91.2% |
| O=C(Nc1cccc([N+](=O)[O-])c1)NN1CCCCCC1 | 88.7% |
| N#C/C(=C/c1ccc(O)c([N+](=O)[O-])c1)c1nc(-c2ccc([N+](=O)[O-])cc2)cs1 | 14.3% |
| CCOC(=O)C1CN(Cc2ccccc2)C(=O)C1=O (stereo not given) | 106% |
| CCN(CC)CCOc1cccc2c1C(=O)c1ccccc1C2=O | 91.4% |
| CC(C)NS(=O)(=O)/N=C1\NC(=O)NC1=C(Cl)Cl | 60.6% |
| Cc1ccc(C(=O)NN2C(=O)/C(=C/C=C/c3ccco3)SC2=S)cc1 | 71% |
| COc1ccc(/C=N/OCC(O)CNCc2ccccc2)cc1OC1CCCC1 (stereo not given) | 99.2% |
| COc1cc2c3c(c4c5ccccc5[nH]c4c2c(OC)c1OC)C(=O)N(O)C3=O | 32.7% |
| CC1CC(C(C)(C)C)C(=O)C(C(C)(C)C)C1 (stereo not given) | 99.8% |
| Cc1ccc(NC(C(=O)c2ccccc2)c2ccccc2)cc1 (stereo not given) | 8.06% (active) |
| Cc1ccc(C2CC3c4ccccc4C2C2CCCCN32)cc1 (stereo not given) | -0.132% (active) |
| O=C(Nc1ccc(Br)cc1F)c1cc(I)ccc1O | -1.19% (active) |
| c1cc(OCCN2CCCCC2)ccc1CNc1ccc2nc(CCC3CCCCC3)[nH]c2c1 | 27.4% |
| CCN1CCN(C(=O)[C@]23CCC(C)(C)C[C@@H]2C2=CC[C@@H]4[C@@]5(C)CCC(=O)C(C)(C)[C@@H]5CC[C@@]4(C)[C@]2(C)CC3)CC1 | 30.5% |
| O=[N+]([O-])c1cccc(C(c2ccccc2)c2ccccc2)c1 | 93.9% |

| SMILES | growth |
| --- | --- |
| CC/C(=C(/c1ccc(O)cc1)c1ccc(OCCN2CCCCCC2)cc1)c1ccc(Cl)cc1 | 38.6% |
| CCOC(=O)C1(C(=O)OCC)N=C(c2ccccc2)C=C1c1ccccc1 | 94.1% |
| CCCCCC1CCCCN1C(=O)OCC (stereo not given) | 150% |
| OC(COc1cccc2ccccc12)CN1CCN(c2ccccc2)CC1 (stereo not given) | 77.6% |
| O=C1Nc2cc(Cl)ccc2Oc2cc(Oc3ccccc3)ccc21 | 1.71% (active) |
| Clc1ccc(-c2nc(-c3cccs3)no2)cc1 | 44.7% |
| C/C(=N\Nc1ccc([N+](=O)[O-])cn1)c1ccc(N)cc1 | 99.7% |
| COC(=O)/C=C/c1cc(OC)c2c(c1)[C@@H](C(=O)OC)[C@H](c1ccc(OC)c(OC)c1)O2 | 50.9% |
| COc1cc2nc(-c3ccc(C(F)(F)F)cc3)cc(OCCCNCC3CCCO3)c2cc1OC (stereo not given) | 14.2% |
| COc1ccc(CCNC2=CC(=O)CCC2)cc1OC | 109% |
| C#CCNC(=O)[C@H](Cc1ccccc1)NC(=O)[C@]12CC[C@@H](C(=C)C)[C@@H]1[C@H]1CC[C@@H]3[C@@]4(C)Cc5c([nH]c6ccccc56)C(C)(C)[C@@H]4CC[C@@]3(C)[C@]1(C)CC2 | 97.9% |
| COc1cc(C(=O)N2CCN(c3ccccc3)CC2)c2ccccc2n1 | 5.08% (active) |
| c1ccc2c[n+](Cc3ccc4ccccc4n3)ccc2c1 | -0.701% (active) |
| COc1c(C(=O)Nc2ccc(C)c(Br)c2)ccc2ccccc12 | 87.9% |
| Cc1sc2nc(NCc3ccccc3)[nH]c(=O)c2c1C | 23.7% |
| CCOC(=O)CC[C@H](NC(=O)c1ccc(NC)c2ccccc12)C(=O)OCC | 95.1% |
| COc1cc(C2C(C(=O)c3cccs3)=C(O)C(=O)N2CCN2CCOCC2)cc(OC)c1OC (stereo not given) | 101% |
| COc1ccc2c(=O)cc(-c3ccccc3)[nH]c2c1 | 7.37% (active) and -4.48% (active) |
| CCCCN(CCCC)C(=O)[C@H](CC)[C@@H]1CC[C@@H](C)[C@@H]([C@H](C)[C@@H](O)[C@@H](C)C(=O)[C@H](CC)C2O[C@]3(C=C[C@@H](O)[C@]4(CC[C@@](C)([C@H]5CC[C@](O)(CC)[C@H](C)O5)O4)O3)[C@H](C)C[C@@H]2C)O1 (stereo not given in full) | -22.1% (active) |
| O=C(/C(=C/c1cccc([N+](=O)[O-])c1)c1ccccc1)c1ccccc1 | 38.2% |
